Screens from PubChem BioAssay.
A selection: hits, their analogues and other compounds. The true share with any hit is near 2.4%.
TDP1 block: qHTS Assay for Inhibitors of Tyrosyl-DNA Phosphodiesterase (TDP1); Tyrosyl-DNA phosphodiesterase 1 (Homo sapiens), Q9NUW8; recombinant TDP1, AlphaScreen DNA substrate cleavage; Potency, µM (top dose mostly 130 µM), inactives show top-dose activity change, negative = inhibition, actives largely listed as inhibitors; 350,000 compounds, 0.28% hits; AID 485290, 2010; active means well fitted curve in the direction sought with a large enough effect; inconclusive means small, poorly fitted or top-dose-only effect, or another doubt; inactive means no such curve, though single readings can be large; an effect the other way counts as inactive or inconclusive; further: on the % scale 0 is the no-effect control and ±100 the full control effect; nearly all actives have a fitted effect of over 40% in size
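Compounds were preincubated with Tdp1 (1 nM final) for 15 min at room temperature before substrate (15 nM final) started a 5 min reaction; beads (10 ug/ml final) were then added for 10 min before AlphaScreen detection.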
PTAP TSG101 blk: qHTS Assay for Iinhibitors of HIV-1 Budding by Blocking the Interaction of PTAP/TSG101 | Fluorescence polarization, FITC-PTAP peptide / Tsg101 binding | Potency, µM (doses to about 115 µM), without a hit: at the highest dose activity change, negative = inhibition, hits mostly inhibitors | 340,000 tested, under 10 active | AID 493005, 2010; active means well fitted inhibition curve with a large enough effect in the main read-out, with a control signal flat, not every such curve was filed as active; inconclusive means small, poorly fitted or top-dose-only effect, or effect the other way, or a change in a side signal; inactive means no such curve, though single readings can be large or run the other way; further: % of control where 0% means no effect
Target sequence (Q99816 whole entry, looked up): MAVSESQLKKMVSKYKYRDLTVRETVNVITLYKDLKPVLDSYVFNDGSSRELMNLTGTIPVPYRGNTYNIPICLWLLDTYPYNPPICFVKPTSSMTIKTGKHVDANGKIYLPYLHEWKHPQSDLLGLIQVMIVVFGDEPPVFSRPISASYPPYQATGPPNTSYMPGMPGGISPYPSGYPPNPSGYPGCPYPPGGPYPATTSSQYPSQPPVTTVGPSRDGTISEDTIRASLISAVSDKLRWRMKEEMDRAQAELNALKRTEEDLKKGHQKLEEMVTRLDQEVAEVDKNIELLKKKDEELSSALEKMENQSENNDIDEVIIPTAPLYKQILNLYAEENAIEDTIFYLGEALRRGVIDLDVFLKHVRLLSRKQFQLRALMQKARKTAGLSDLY
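Fluorescence anisotropy tracks displacement of a FITC-tagged PTAP peptide (50 nM) from the Tsg101 binding domain (10 uM), following a 20 min room-temperature incubation at pH 7.5.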
ClpP mod: qHTS Assay for Activators of ClpP; Potency, µM (highest dose often 57.5 µM), for inactives: at the top dose activity change, negative = active; purified B. subtilis ClpP, FRET peptide cleavage, 20 min; 340,000 compounds, 1.9% hits; active means well fitted falling curve with a large enough effect; inconclusive means small, poorly fitted or top-dose-only effect; inactive means no such curve, though single readings can be large or run the other way; further: the source files actives as falling curves though it sought activators and does not explain the sign; nearly all actives have a fitted effect of over 65% in size
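FRET quenching reversal measured ClpP activation: 10 microg/mL B. subtilis ClpP at pH 8 with the FRET-FV decapeptide, read at 430 nm after 320 nm excitation. The 20-min minus 0-min signal was scaled between DMSO/no-enzyme wells and ADEP (5.8 microM final).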
Rango dissoc inh: qHTS Assay for Inhibitors of RanGTP induced Rango (Ran-regulated importin-beta cargo) - Importin beta complex dissociation; Snurportin-1 (Homo sapiens) + GTP-binding nuclear protein Ran (Homo sapiens) + Importin …; Biochemical FRET Rango-importin beta, RanGTP-induced dissociation; Potency, µM (highest dose often 46.1 µM), without a hit: top-dose activity change, negative = inhibition; 340,000 compounds, 0.071% hits; further: % of control where 0% means no effect; nearly all actives have a fitted effect of over 45% in size
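Rango/importin beta premix (0.1/0.25 uM final), PBS + 1 mM DTT + 0.02% Tween-20 + 0.1% BSA; cpd 5 min RT; FRET pre-read; + RanGTP-RCC1 (0.6 uM Ran, 2 mM GTP, 0.2 uM RCC1); 45 min RT; FRET post-read, ex 430, em 486/530 nm.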
Rango-impB inh: qHTS Assay for Inhibitors of Rango (Ran-regulated importin-beta cargo) - Importin beta complex formation; Importin subunit beta-1 (Homo sapiens), Q14974; Rango CFP/YFP FRET sensor + importin beta, 45 min; Potency, µM (titrated, usually from 92.2 µM), inactives show at the top dose inhibition of complex formation; 340,000 compounds, 0.031% hits; AID 540263, 2011;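 further: 0% = DMSO wells and 100% = buffer wells lacking importin beta; nearly all actives have a fitted effect of over 15% in size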
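FRET biosensor Rango (snurportin 1 IBB between N-terminal EYFP and C-terminal Cerulean), 50 nM in PBS/1 mM DTT/0.02% Tween-20/0.1% BSA, preincubated 5 min RT with compound; 0.125 microM importin beta added, 45 min RT, CFP/YFP FRET ratio read.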
12-LOX inh: Primary qHTS assay for inhibitors of human arachidonate 12S-lipoxygenase (ALOX12): Round 2; Polyunsaturated fatty acid lipoxygenase ALOX12 (Homo sapiens), P18054; purified 12hLO, xylenol orange hydroperoxide absorbance; Potency, µM (top dose mostly 108 µM), without a hit: at the top dose activity change, negative = inhibition, hits mostly inhibitors; 580,000 compounds, 1.1% hits; AID 1671190, 2021; active means well fitted curve in the direction sought with a large enough effect; inconclusive means small, poorly fitted or top-dose-only effect, or another doubt; inactive means no such curve, though single readings can be large; an effect the other way counts as inactive or inconclusive; further: on the % scale 0 is the no-effect control and ±100 the full control effect
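Purified human 12hLO (150 nM final) in 25 mM Hepes, 0.01% Triton X-100, pH 7.0 was preincubated 15 min at room temperature with compound. Then 40 uM arachidonic acid was added, 30 min. Hydroperoxide was read by Fe-XO absorbance ratio 573/405 nm.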
An asterisk follows results filed as active; ? = inconclusive; nt = not tested or not shown; [ ] = dose if it differs, or a comment. Unless noted, the call rests on the fitted dose curve. Potency means the concentration at half of the fitted maximal effect.

SMILES | TDP1 block | PTAP TSG101 blk | ClpP mod | Rango dissoc inh | Rango-impB inh | 12-LOX inh
CCCN(CC1CC1)C(=O)C1CCC(=O)N(Cc2ccc(Cl)cc2)C1 (stereo not drawn) | nt | nt | nt | nt | nt | 40%
c1ccc(-c2c(-c3ccccc3)n(Cc3ccco3)c3ncnc(NCCCn4ccnc4)c23)cc1 | 10% | -3% | 25µM* | 1% | 5% | nt
CN1C(=O)c2ccccc2N2C(=O)CCC12C(=O)Nc1ccccc1F (stereo not drawn) | nt | nt | nt | nt | nt | -30%
O=C(c1ccncc1)N(c1ccc(N2CCOCC2)cc1)C(c1ccccc1)c1nc2ccccc2[nH]1 (stereo not drawn) | nt | nt | -8% | nt | nt | 11µM*
O=C(Cc1ccc(-c2ccccc2)cc1)NC1(C(=O)O)CCCCC1 | nt | nt | nt | nt | nt | -45%
CCNc1ccc(Br)cc(C(=O)/C=C/c2ccc3c(c2)OCO3)c1=O | -13% | 6% | -5% | ? | ? | 3.2µM*
O=C1CCN(Cc2cccc(F)c2)CCCC(C(=O)NCc2ccncc2)CCN1 (stereo not drawn) | nt | nt | nt | nt | nt | 33%
CCOC(=O)Cc1cc(C(=O)Nc2ccc(Br)cc2)sc1-c1ccc(C)cc1 | -3% | nt | 22µM* | nt | nt | -8%
CCN(CC)CCn1c2ccccc2c(=O)c2c(O)ccc(O)c21 | nt | 2% | -3% | -7% | -2% | 25µM*
Cc1ccccc1NC(=O)Cn1c(C)nc2ccc(N)cc2c1=O | 2% | -3% | 28µM* | 2% | 1% | -8%
Cc1cccn2c(=O)c(C(=O)NC3CCCCC3)c(O)nc12 | 0% | 0% | -13% | 10% | -1% | -19%
COc1cccc(NC(=S)NN=C2CCCCCC2)c1 | 9% | 1% | nt | 15% | 0% | ?
CN(C)CCOc1cc(-c2cn[nH]c2)ccc1NC(=O)C1COc2ccccc2O1 (stereo not drawn) | nt | nt | nt | nt | nt | -8%[57.4 µM]
N#Cc1ccc(-c2ccc(OCC(=O)NCCc3ccccc3)cc2)cc1 | 0% | 0% | 32µM* | 3% | 2% | 12%
CCNC(=S)Nc1c(F)cccc1F | nt | nt | nt | nt | nt | -58%
N#Cc1c(-c2cccs2)cc(-c2cccnc2)nc1N | 5% | -6% | ? | ? | ? | -19%
COc1ccc(-c2nn(-c3ccccc3)cc2/C=N/NC(=S)NC(C)C)cc1OC | 8% | -3% | -12% | 7% | 0% | 35µM*
O=C(c1ccccc1)N(CCO)Cc1cc2cc3c(cc2[nH]c1=O)OCCO3 | 1% | -5% | nt | -3% | 4% | 0%
Nc1cc(Cc2ccccc2)ccc1O | nt | -8% | -3% | -7% | 1% | 5.6µM*
CCOC(=O)c1cc(-c2ccccc2)nn1Cc1cc(CC)no1 | nt | 2% | -3% | 6% | 0% | -119%
Cc1[nH]c(=O)c(C#N)c2c1CSC(C)(C)C2 | -2% | -1% | 25µM* | 8% | 0% | 19%
Cc1ccc(C(=O)Nn2c(N)c(S(=O)(=O)c3ccc(C)cc3)c3nc4ccccc4nc32)cc1 | -2% | 4% | 28µM* | ? | ? | ?
